Where a name gives a salt, the structure may show the parent alone.
Test system: S. enterica typhimurium WT
Test: growth AUC normalised to DMSO control (median) (fraction of control); higher = less growth inhibition, active = hit call of the paper
Details: 20 µM;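 active = normalised median growth AUC below 0.1 of DMSO control; inactive = AUC 0.1 or higher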
How it was run: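 Area under the growth curve, calculated by the trapezoidal rule up to entry into stationary phase, was normalised to vehicle wells on the same plate. Strains had been passaged twice overnight without oxygen and then grown in mGAM in 96-well plates from OD578 0.01, each with an approved-drug library compound at 20 μM in 1% DMSO. OD578 was read hourly over 24 h in an anaerobic incubator, and the median of three biological replicates is given.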
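Further: active when median AUC fell below 0.1.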

SMILES | growth AUC normalised to DMSO control
c1ccc2c(c1)Nc1ccccc1S2 [Phenothiazine] | 0.972 (inactive)
O=[N+]([O-])O[C@@H]1CO[C@H]2[C@@H]1OC[C@@H]2O [Isosorbide mononitrate] | 1 (inactive)
CC[C@@]1([C@@H]2O[C@@H]([C@H]3O[C@@](O)(CO)[C@H](C)C[C@@H]3C)C[C@@H]2C)CC[C@H]([C@]2(C)CC[C@]3(C[C@H](O)[C@@H](C)[C@@H]([C@@H](C)[C@@H](OC)[C@H](C)C(=O)O)O3)O2)O1 [Monensin sodium salt] | 1 (inactive)
C[C@]12C=CC(=O)C=C1CC[C@@H]1[C@@H]2CC[C@@]2(C)[C@H]1CC[C@]2(C)O [Methandrostenolone] | 1.01 (inactive)
C=C[C@H]1CN2CC[C@H]1C[C@H]2[C@H](OC(=O)OCC)c1ccnc2ccc(OC)cc12 [Quinine ethyl carbonate] | 0.996 (inactive)
COc1ccc2c(c1)[C@]13CCCC[C@@H]1[C@H](C2)N(C)CC3 [Dextromethorphan hydrobromide monohydrate] | 0.995 (inactive)
Oc1ccc(Cl)cc1Cc1cc(Cl)ccc1O [Dichlorophen] | 0.915 (inactive)
CC(C)=CC1C(C(=O)OCc2cccc(Oc3ccccc3)c2)C1(C)C (stereo unspecified) [Phenothrin] | 0.998 (inactive)
CC(C)C[C@H](CN)CC(=O)O [Pregabalin] | 0.991 (inactive)
CC(C)(C)NCC(O)c1ccccc1Cl (stereo unspecified) [Tulobuterol Hydrochloride] | 0.995 (inactive)
CCN(CC)CCOC(=O)C(O)(c1ccccc1)c1ccccc1 [Benactyzine hydrochloride] | 1.01 (inactive)

From the supplement of paper PMC12350171
